The text below walks through data of PubChem BioAssay.

Results filed as inconclusive are left out. Active and inactive are the calls of the source. Unless noted, how the calls were made is not given here.

A short description of experiment [1]: viability loss with induced miR-34 in A549 – imaging, A549 dox-inducible miR-34, nuclei and caspase counts, primary screen (AID 1347080;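 active means compounds whose cell count with miR-34 switched on is under 0.7 times the count with it off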). Conditions: A549 miR-34 inducible, Hoechst nuclei count, 48 h.
The nature of experiment [2]: blockers of cellular phospholipid synthesis – cell-based, LOPAC library, screen 4, primary screen (AID 1347384). Conditions: animal cells, phospholipid biosynthesis inhibition screen; at 10 µM.
Experiment [3] in a line: galactose survival enhancers in mitochondrial complex I cybrids – cell-based, galactose medium, ATP luminescence, primary screen (AID 1645843;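 active means z-score of at least 1.8 in each of two replicates, scored against plate mean and spread of sample wells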;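 further: positive z means more ATP and so rescue of galactose-driven cybrid death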). To be noted: complex I mutant cybrid cells, 72 h, stronger effect = higher value.
Experiment [4] can be described thus: compounds altering viability of human ES cells (AID 493140).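 Further: cells exposed to compounds for four days before counting.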 To be noted: human embryonic stem cell survival screen; stronger effect = higher value.
Experiment [5] can be described thus: chitosan synthesis blockers in C. neoformans – flow cytometry, Cibacron Brilliant Red staining (AID 1347148).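 Further: compound exposure lasted three days at 37 degrees C.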 Conditions: Cryptococcus neoformans chitosan, stronger effect = lower value; at 10 µM unless noted. (In flow cytometry, cells or beads pass a laser one at a time.)
Experiment [6] in a line: compounds altering circadian rhythm period length – cell-based, LOPAC library, luminescence reporter (AID 2774).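 Further: values are relative to mean of DMSO wells on each plate.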 To be noted: circadian reporter cells, at 7 µM, actives lie on both sides.
Experiment [7] has as its system Hepatitis C virus NS3 helicase. The experiment is described as follows: blockers of NS3h binding to ssDNA – biochemical, fluorescence polarization, LOPAC1280 library, primary screen (AID 687035; in the data active means inhibition above about 37%). To be noted: Purified HCV NS3 helicase, Cy5-dT15 ssDNA binding fluorescence polarization; stronger effect = higher value; concentration not given here. A general note: In fluorescence polarisation assays a small probe gives low polarisation when free and higher when bound to something large.

Experiment [8] can be described thus: compounds altering Cy5-DNA-NS3h complex signal – biochemical, LOPAC1280, artefact control for HCV NS3 helicase inhibitor project (AID 687037). To be noted: Cy5-DNA-NS3h complex fluorescence interference counterscreen. Background: Counterscreens check selectivity or assay interference.
Experiment [9] addresses ATP-dependent translocase ABCB1 (Homo sapiens) (UniProt P08183). The experiment can be described thus: P-glycoprotein substrate transport blockade – cell-based (AID 377; in the data active means fluorescence slope change above about 50%). Conditions: MDR1-expressing cells, fluorescent substrate accumulation slope; stronger effect = higher value; concentration not given here.
The nature of experiment [10]: P. berghei load reduction in hepatocytes – cell-based, HepG2, luciferase luminescence, HepG2 viability, primary screen (AID 624349; in the data active means parasite load remaining mostly below about 12%, no sharp cut-off; inactive means mostly above about 10%;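 further: 100% = mean of DMSO negative control wells on the same plate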). To be noted: P. berghei liver stage in HepG2, luciferase luminescence, concentration not given here; parasite load remaining: stronger effect = lower value; viability: measured here: HepG2 viability without parasites.
Setting [11] is: stronger effect = lower value, cell number ratio, induced over uninduced.
The mark [12] stands for this setting: measured here: relative caspase fold change +Dox/-Dox.
Where [13] appears, read: measured here: total cells with miR-34 induction, stronger effect = lower value.
Setting [14] is: measured here: total cells without miR-34 induction.

ATP-dependent translocase ABCB1 (Homo sapiens), sequence (P08183 whole entry, looked up): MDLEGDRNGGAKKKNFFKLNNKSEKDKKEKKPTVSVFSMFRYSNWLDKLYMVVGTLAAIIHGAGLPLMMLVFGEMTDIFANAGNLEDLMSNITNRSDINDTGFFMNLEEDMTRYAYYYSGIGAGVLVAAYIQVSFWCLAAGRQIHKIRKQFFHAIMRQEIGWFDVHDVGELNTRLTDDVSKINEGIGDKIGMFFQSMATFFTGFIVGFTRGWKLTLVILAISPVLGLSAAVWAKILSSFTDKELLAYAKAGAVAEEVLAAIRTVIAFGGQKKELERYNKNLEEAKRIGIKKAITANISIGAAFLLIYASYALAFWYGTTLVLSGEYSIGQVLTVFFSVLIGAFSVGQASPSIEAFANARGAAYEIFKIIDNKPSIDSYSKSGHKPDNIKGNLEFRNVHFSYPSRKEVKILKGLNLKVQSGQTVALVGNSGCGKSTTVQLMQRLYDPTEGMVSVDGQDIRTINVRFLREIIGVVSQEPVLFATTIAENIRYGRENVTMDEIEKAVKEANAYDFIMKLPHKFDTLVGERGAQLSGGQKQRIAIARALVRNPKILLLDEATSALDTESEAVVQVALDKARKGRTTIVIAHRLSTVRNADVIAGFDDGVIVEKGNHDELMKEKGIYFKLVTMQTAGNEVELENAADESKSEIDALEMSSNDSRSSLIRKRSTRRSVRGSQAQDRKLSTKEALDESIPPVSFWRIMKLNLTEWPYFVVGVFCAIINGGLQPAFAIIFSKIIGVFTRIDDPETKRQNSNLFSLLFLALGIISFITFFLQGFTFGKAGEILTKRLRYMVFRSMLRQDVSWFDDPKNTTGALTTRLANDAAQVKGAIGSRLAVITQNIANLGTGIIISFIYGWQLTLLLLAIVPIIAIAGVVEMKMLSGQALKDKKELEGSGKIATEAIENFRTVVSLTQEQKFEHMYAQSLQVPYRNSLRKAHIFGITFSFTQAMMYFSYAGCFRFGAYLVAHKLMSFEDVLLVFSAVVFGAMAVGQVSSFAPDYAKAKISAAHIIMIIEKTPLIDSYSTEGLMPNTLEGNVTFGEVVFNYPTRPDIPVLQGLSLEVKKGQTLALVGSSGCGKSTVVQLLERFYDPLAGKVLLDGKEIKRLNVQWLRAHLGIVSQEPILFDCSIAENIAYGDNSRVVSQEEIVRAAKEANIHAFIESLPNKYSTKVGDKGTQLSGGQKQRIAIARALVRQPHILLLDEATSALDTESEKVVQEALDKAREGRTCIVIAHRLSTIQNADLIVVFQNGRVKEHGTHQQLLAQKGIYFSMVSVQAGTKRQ

As to `COCCOc1cc2nc[nH]c(=O)c2cc1OCCOC`, the fold change in [1] (setting [11]) was 1.02 (inactive); in experiment [1] (setting [12]) it was 1.39. The cell count was 10200 in experiment [1] (setting [13]) and 10100 in experiment [1] (setting [14]). For the same compound, the compound was classed as inactive in experiment [2]. Moreover, the z-score in experiment [3] was 1.01 (inactive).

Turning to `CCCCCCCCCCCCCCCC(=O)N[C@@H](COP(=O)(O)O)C(=O)O`, the survival in experiment [4] was 91.8 (inactive). Further, the fold change in [1] (setting [11]) is 0.975 (inactive); in [1] (setting [12]), 1.1. Moreover, the figures for the cell count in [1] (setting [13]) and in experiment [1] (setting [14]) were 5800 and 5940, respectively. The fold fluorescence in [5] was 4.28 (inactive).

Consider `CCCCCCCCCCOCCC(=O)O`, for which the survival in experiment [4] was 53.3 (inactive). Moreover, the fold change in experiment [1] (setting [11]) is 0.905 (inactive); in [1] (setting [12]), 1.29. Further, the cell count in experiment [1] (setting [13]) was 5410; in experiment [1] (setting [14]) it was 5970. The fold fluorescence in experiment [5] was 6.36 (inactive).

Turning to `COc1cc(OC)cc(-c2cc3cnc(N)nc3nc2NC(=O)NC(C)(C)C)c1`, the results for the fold change in [1] (setting [11]) and in experiment [1] (setting [12]) were 1.04 (inactive) and 2.01, respectively. In addition, the figures for the cell count in experiment [1] (setting [13]) and in experiment [1] (setting [14]) were 4510 and 4320, respectively. Further, in [2], the compound was classed as inactive. The z-score in experiment [3] was 0.34 (inactive).

As to `Nc1ncnc2c1ncn2[C@@H]1O[C@H](CO)[C@H](O)C1O` (some centres undefined), the period change in [6] is 0.045 h (inactive). Further, in experiment [4], the survival is 3.25 (inactive). In addition, the inhibition in experiment [7] is -1% (inactive). The fluorescence ratio (interference) in [8] is 0.9 (inactive). Further, the fold change in experiment [1] (setting [11]) is 1 (inactive); in [1] (setting [12]) it was 1.47. Moreover, the cell count in experiment [1] (setting [13]) and in [1] (setting [14]) was 11100 in each case. Besides, the outcome in [2] was inactive. Moreover, the z-score in [3] is 2.61 (active).

Regarding `Brc1ccc([C@H]2CN3CCSC3=N2)cc1`, the period change in experiment [6] was -0.16 h (inactive). Also, in [4], the survival was 79.5 (inactive). Moreover, in [7], the inhibition was 0% (inactive). The fluorescence ratio (interference) in experiment [8] is 0.9 (inactive). Also, the fold change in experiment [1] (setting [11]) was 1.04 (inactive); in experiment [1] (setting [12]), 1.3. For the same compound, the cell count in experiment [1] (setting [13]) was 9880; in experiment [1] (setting [14]) it was 9490. Besides, in experiment [2], the result was inactive. Also, in experiment [3], the z-score is 0.145 (inactive).

Regarding `COc1cccc2c1[C@@H]1CN(CCCCn3c(=O)[nH]c4c(sc5ncc(-c6ccccc6)nc54)c3=O)C[C@@H]1CO2`, the period change in [6] is -0.035 h (inactive). For the same compound, in experiment [7], the inhibition was -5% (inactive). In experiment [8], the fluorescence ratio (interference) was 0.9 (inactive). The results for the fold change in [1] (setting [11]) and in [1] (setting [12]) were 1.07 (inactive) and 1.42, respectively. The cell count came to 6250 in experiment [1] (setting [13]) and 5860 in experiment [1] (setting [14]). Further, the call in experiment [2] was inactive. In addition, the z-score in experiment [3] is -1.02 (inactive).

As to `O=c1cc(O)cc(/C=C/c2ccc(O)c(O)c2)o1`, in [6], the period change was -0.02 h (inactive). The inhibition in [7] was -1% (inactive). Besides, in [8], the fluorescence ratio (interference) is 1 (inactive). For the same compound, the results for the fold change in experiment [1] (setting [11]) and in experiment [1] (setting [12]) were 1.09 (inactive) and 1.07, respectively. Besides, the cell count in [1] (setting [13]) was determined as 9040; in [1] (setting [14]), 8270. In addition, the call in experiment [2] was inactive. For the same compound, in [3], the z-score is -0.475 (inactive).

As for `COc1ccc2c(c1)c(CC(=O)O)c(C)n2Cc1ccc(Cl)cc1`, the period change in experiment [6] is 0 h (inactive). Besides, the inhibition in [7] is 0% (inactive). In addition, in [8], the fluorescence ratio (interference) was 1 (inactive). Also, the values for the fold change in experiment [1] (setting [11]) and in experiment [1] (setting [12]) were 0.957 (inactive) and 1.52, respectively. For the same compound, the cell count amounted to 8600 in experiment [1] (setting [13]) and 8990 in experiment [1] (setting [14]). In experiment [2], the compound was classed as inactive. Besides, the z-score in experiment [3] is 2.23 (active).

For `C=CC1(C)CC(=O)C2(O)C(C)(O1)C(OC(C)=O)C(O)C1C(C)(C)CCC(O)C12C` (centres undefined), in [6], the period change was 0.345 h (inactive). Moreover, the inhibition in experiment [7] is 0% (inactive). The fluorescence ratio (interference) in [8] was 1.1 (inactive). Besides, the values for the fold change in experiment [1] (setting [11]) and in [1] (setting [12]) were 0.994 (inactive) and 1.26, respectively. The figures for the cell count in [1] (setting [13]) and in [1] (setting [14]) were 9840 and 9900, respectively. Also, the compound was called inactive in [2]. Moreover, the z-score in experiment [3] was -0.035 (inactive).

`N[C@@H](CCCC(=O)O)C(=O)O`: the period change in experiment [6] is 0.11 h (inactive). Further, in experiment [7], the inhibition is -1% (inactive). Moreover, the fluorescence ratio (interference) in experiment [8] is 0.9 (inactive). The fold change in experiment [1] (setting [11]) was 1.05 (inactive); in experiment [1] (setting [12]), 0.58. Besides, the values for the cell count in experiment [1] (setting [13]) and in [1] (setting [14]) were 10400 and 9930, respectively. Also, in experiment [2], the compound was called inactive. In addition, in [3], the z-score was 0.595 (inactive).

`CN1C2CCC1CC(OC(=O)C(O)c1ccccc1)C2` (centres undefined): the period change in experiment [6] was 0.16 h (inactive). Besides, the fold change in experiment [1] (setting [11]) is 1.02 (inactive); in [1] (setting [12]) it was 1.06. The cell count in experiment [1] (setting [13]) came out at 10900; in experiment [1] (setting [14]), 10700. Besides, the outcome in [2] was inactive. Besides, the z-score in experiment [3] was 0.155 (inactive).

As to `N=C(N)c1ccc(N)cc1`, in experiment [6], the period change was -0.005 h (inactive). Further, the inhibition in experiment [7] is -2% (inactive). Also, the fluorescence ratio (interference) in experiment [8] was 1 (inactive). For the same compound, the fold change is 0.998 (inactive) in [1] (setting [11]) and 2.25 in experiment [1] (setting [12]). For the same compound, the cell count in [1] (setting [13]) amounted to 8960; in experiment [1] (setting [14]), 8980. In addition, the result in [2] was inactive. The z-score in experiment [3] was -0.075 (inactive).

On to `NCC1OC(O[C@@H]2[C@H](O)C(OC3C(O)C(N)CC(N)C3OC3OC(CO)C(O)C(O)C3N)O[C@@H]2CO)C(N)C(O)C1O` (some centres undefined), for which the fluorescence slope change in experiment [9] is 14.4% (inactive). For the same compound, the period change in experiment [6] is 0.005 h (inactive). In addition, the inhibition in experiment [7] was 0% (inactive). Further, the fluorescence ratio (interference) in experiment [8] is 1 (inactive). Also, the fold change was 0.998 (inactive) in [1] (setting [11]) and 1.38 in experiment [1] (setting [12]). The cell count in [1] (setting [13]) came out at 9490; in experiment [1] (setting [14]) it was 9510. Further, the result in [2] was inactive. Besides, the z-score in experiment [3] is 0.61 (inactive).

With `CCN(c1nc(N)c(C(=O)N=C(N)N)nc1Cl)C(C)C`, the period change in experiment [6] is -0.06 h (inactive). The inhibition in experiment [7] was -2% (inactive). The fluorescence ratio (interference) in [8] was 1 (inactive). The fold change in experiment [1] (setting [11]) was 1.19 (inactive); in experiment [1] (setting [12]), 1.19. Besides, the cell count was 5200 in experiment [1] (setting [13]) and 4360 in experiment [1] (setting [14]). In addition, the compound was called inactive in experiment [2]. For the same compound, in experiment [3], the z-score was -1.38 (inactive).

As to `N#CC(C#N)=C(N)/C(C#N)=C/c1ccc(O)cc1`, in experiment [6], the period change is -0.025 h (inactive). The parasite load remaining in [10] is 31.2% (inactive). This compound also yielded a viability in [10] of 70.9%. The inhibition in [7] was -2% (inactive). In addition, the fluorescence ratio (interference) in experiment [8] is 1 (inactive). In addition, the fold change in experiment [1] (setting [11]) was 0.894 (inactive); in [1] (setting [12]), 1.36. The cell count in [1] (setting [13]) was determined as 8590; in [1] (setting [14]), 9610. Also, in [2], the call was inactive. Further, the z-score in [3] was 0.29 (inactive).

For the compound `OC[C@H]1O[C@@H](n2cnc3c(NC4CCCC4)ncnc32)C(O)[C@H]1O` (some centres undefined), in experiment [6], the period change is -0.095 h (inactive). For the same compound, in experiment [7], the inhibition is -5% (inactive). For the same compound, in [8], the fluorescence ratio (interference) was 1 (inactive). The figures for the fold change in experiment [1] (setting [11]) and in experiment [1] (setting [12]) were 0.956 (inactive) and 1.31, respectively. Also, the values for the cell count in experiment [1] (setting [13]) and in experiment [1] (setting [14]) were 9220 and 9650, respectively. Also, in experiment [2], the outcome was inactive. Besides, the z-score in experiment [3] is 1.05 (inactive).

Broadly, the inhibition is the drop in the measured response relative to a control, in per cent. The viability is a per cent measure of how many cells are alive, often set against a control.
